Experimental data published in PubChem BioAssay (NCATS).
Values joined by “and” are separate entries in the source; they are usually repeats but may differ in a detail not shown here. Equal entries are not always repeated. Inconclusive results are not listed. Active and inactive are the calls of the source. Unless noted, calls follow the shape of the dose curve; as a rule, active = well fitted curve in the direction sought with a large enough effect; inconclusive = small, poorly fitted or top-dose-only effect, or another doubt; inactive = no such curve, though single readings can be large; an effect the other way counts as inactive or inconclusive.

Tests used:
[1] = Cell Viability - BJ (AID 421; calls by dose curve;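 also: potency is read from the fitted curve at half-maximal effect; cells exposed to compound for 40 hours at 37 °C before readout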); conditions: BJ fibroblast viability, qHTS
Outline: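 Quantitative HTS: ATP depletion in BJ cells after 40 hr compound exposure in complete culture medium, detected with CellTiter-Glo; AC50 from standard Hill fits.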

[2] = Cell Viability - HepG2 (AID 433; calls by dose curve;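 also: potency is read from the fitted curve at half-maximal effect; cells exposed to compound for 40 hours; potency for ATP loss meaning cytotoxicity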); conditions: qHTS
Outline: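 ATP luminescence (CellTiter-Glo) after 40 h compound exposure, 37 °C, HepG2, 1500 cells/well, complete medium. Normalized: DMSO = basal, 100 uM tamoxifen = 100% inhibition. AC50 via standard Hill equation.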

[3] = Cell Viability - MRC5 (AID 434; calls by dose curve;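 also: potency is read from the fitted curve at half-maximal effect; cells exposed to compound for 40 hours at 37 °C; potency reflects cytotoxicity seen as loss of intracellular ATP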); conditions: MRC5 lung fibroblast viability, qHTS
Outline: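 AC50 values come from Hill-equation fits of intracellular ATP loss, measured by CellTiter-Glo luminescence. Normal lung fibroblasts (MRC5) had 40 hr compound treatment at 37 C, normalized between DMSO and 100 uM tamoxifen.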

[4] = Cell Viability - SK-N-SH (AID 435; calls by dose curve; also: potency is read from the fitted curve at half-maximal effect); conditions: SK-N-SH neuroblastoma cell viability qHTS
Outline: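 CellTiter-Glo ATP luminescence, 20 min RT read; cells pre-plated 5 hr, compound 40 hr at 37 °C, 1500 cells/well, complete medium. Normalized DMSO = 0, 100 uM tamoxifen = 100% inhibition; Hill-fit AC50.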

[5] = Cell Viability - N2a (AID 540); conditions: N2a mouse neuroblastoma cell viability; at 92.2 µM (top of the series);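 also: plate controls were DMSO alone for no effect and tamoxifen control for full effect; nearly all actives have a fitted effect of over 45% in size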
Outline: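 CellTiter-Glo ATP luminescence, read 20 min after reagent at room temperature, reported viability following 40 h compound treatment at 37 °C. N2a mouse neuroblastoma cells seeded 1500/well; Hill equation gave AC50.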

[6] = Cell Viability - HUV-EC-C (AID 542); conditions: HUV-EC-C endothelial cell viability, qHTS; series mostly up to 92.2 µM;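 also: cells exposed to compound for 40 hours; % is scaled to controls: 0 for no effect and ±100 for the full control effect; nearly all actives have a fitted effect of over 35% in size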
Outline: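 CellTiter-Glo luminescence measured ATP loss in HUV-EC-C cells (1000/well) after 40 hr compound exposure at 37 °C, in complete culture medium. Concentration-response data were Hill-fitted to give AC50.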

[7] = Cell Viability - SH-SY5Y (AID 544); conditions: SH-SY5Y neuroblastoma cell viability; viability change, negative = cytotoxic: at 92.2 µM (top of the series);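 also: cells exposed to compound for 40 hours; 0% = DMSO alone and -100% = 100 µM tamoxifen; nearly all actives have a fitted effect of over 55% in size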
Outline: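 Cytotoxicity measured via ATP-dependent luciferase luminescence (CellTiter-Glo) following 40 h, 37 °C exposure of 1500 SH-SY5Y cells per well. Concentration-response data were fitted with the standard Hill equation to give AC50.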

[8] = Cell Viability - Renal Proximal Tubule (AID 545); conditions: renal proximal tubule cells viability, at 91.7 µM (top of the series);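 also: cells exposed to compound for 40 hours; 0% = DMSO only and -100% = 100 µM tamoxifen; nearly all actives have a fitted effect of over 40% in size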
Outline: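 Rat kidney proximal tubule cells, freshly isolated; 1000 cells/well, 5 hr settle, compound 40 hr 37 °C. CellTiter-Glo 20 min RT, luminescence read. AC50 by standard Hill fit.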

[9] = Cell Viability - Mesenchymal (AID 546); conditions: mesenchymal cells viability, qHTS; series mostly up to 91.7 µM;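 also: cells exposed to compound for 40 hours before reading; 0% = DMSO only and -100% = 100 µM tamoxifen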
Outline: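 CellTiter-Glo luminescence (intracellular ATP, 20 min room temperature) after 40 hr compound exposure at 37 °C of 1000 glomerulus-derived human kidney mesenchymal cells/well; AC50 values obtained by fitting qHTS concentration-response data to the Hill equation.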

[10] = qHTS Assay for Identification of Small Molecule Inducers of Hypoxia Response (AID 2120; active = well fitted curve in the direction sought with a large enough effect in the signal ratio, with a control signal flat, not every such curve was filed as active; the % refers to the signal ratio; also: 0% is about no effect); conditions: hypoxia response reporter cells, beta-lactamase ratio readout; series mostly up to 104 µM
Outline: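 Reporter induction read as the CCF4 blue/green (460nm/530nm) emission ratio after 2.5 h dye loading at room temperature. ME-180 HRE-beta-lactamase cells received titrated compounds for 17 h at 37 degrees Celsius; AC50 values derived.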

[11] = target: Peroxisome proliferator-activated receptor delta (Homo sapiens) (UniProt Q03181); assay: qHTS assay for small molecule agonists of peroxisome proliferator-activated receptor delta signaling (AID 588534; calls by dose curve;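 also: 0% = DMSO basal wells and 100% = positive control agonist at 10 µM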); conditions: HEK293T PPARdelta-UAS-bla, beta-lactamase ratio, 18 h; series mostly up to 76.7 µM
Chain of Peroxisome proliferator-activated receptor delta (Homo sapiens) (Q03181 whole entry, looked up): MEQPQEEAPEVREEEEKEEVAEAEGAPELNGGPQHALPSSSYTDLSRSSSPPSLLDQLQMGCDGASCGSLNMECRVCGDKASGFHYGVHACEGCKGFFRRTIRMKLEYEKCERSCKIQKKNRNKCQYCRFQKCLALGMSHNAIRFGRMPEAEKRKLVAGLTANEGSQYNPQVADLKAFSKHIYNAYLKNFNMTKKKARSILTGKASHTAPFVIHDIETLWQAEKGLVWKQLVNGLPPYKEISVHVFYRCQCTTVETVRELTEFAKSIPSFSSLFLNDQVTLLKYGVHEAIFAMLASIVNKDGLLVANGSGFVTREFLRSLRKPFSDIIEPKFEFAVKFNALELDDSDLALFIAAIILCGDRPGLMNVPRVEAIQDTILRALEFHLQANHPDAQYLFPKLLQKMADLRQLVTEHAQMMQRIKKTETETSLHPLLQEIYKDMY
Outline: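 Agonist-mode beta-lactamase reporter readout (CCF4 dye, 2 h at RT) after 18 h at 37 °C exposure to a titration; Hill-equation fitting gave EC50 and maximal response.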

[12] = target: Voltage-gated inwardly rectifying potassium channel KCNH2 (Homo sapiens) (UniProt Q12809); assay: qHTS Assay for Small Molecule Inhibitors of the Human hERG Channel Activity (AID 588834); conditions: U2OS BacMam hERG, FluxOR thallium flux fluorescence; series mostly up to 92.2 µM;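 also: top concentration of the series differs between compounds; % is scaled to controls: 0 for no effect and ±100 for the full control effect; lower thallium flux fluorescence means stronger hERG block; nearly all actives have a fitted effect of over 50% in size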
Chain of Voltage-gated inwardly rectifying potassium channel KCNH2 (Homo sapiens) (Q12809 whole entry, looked up): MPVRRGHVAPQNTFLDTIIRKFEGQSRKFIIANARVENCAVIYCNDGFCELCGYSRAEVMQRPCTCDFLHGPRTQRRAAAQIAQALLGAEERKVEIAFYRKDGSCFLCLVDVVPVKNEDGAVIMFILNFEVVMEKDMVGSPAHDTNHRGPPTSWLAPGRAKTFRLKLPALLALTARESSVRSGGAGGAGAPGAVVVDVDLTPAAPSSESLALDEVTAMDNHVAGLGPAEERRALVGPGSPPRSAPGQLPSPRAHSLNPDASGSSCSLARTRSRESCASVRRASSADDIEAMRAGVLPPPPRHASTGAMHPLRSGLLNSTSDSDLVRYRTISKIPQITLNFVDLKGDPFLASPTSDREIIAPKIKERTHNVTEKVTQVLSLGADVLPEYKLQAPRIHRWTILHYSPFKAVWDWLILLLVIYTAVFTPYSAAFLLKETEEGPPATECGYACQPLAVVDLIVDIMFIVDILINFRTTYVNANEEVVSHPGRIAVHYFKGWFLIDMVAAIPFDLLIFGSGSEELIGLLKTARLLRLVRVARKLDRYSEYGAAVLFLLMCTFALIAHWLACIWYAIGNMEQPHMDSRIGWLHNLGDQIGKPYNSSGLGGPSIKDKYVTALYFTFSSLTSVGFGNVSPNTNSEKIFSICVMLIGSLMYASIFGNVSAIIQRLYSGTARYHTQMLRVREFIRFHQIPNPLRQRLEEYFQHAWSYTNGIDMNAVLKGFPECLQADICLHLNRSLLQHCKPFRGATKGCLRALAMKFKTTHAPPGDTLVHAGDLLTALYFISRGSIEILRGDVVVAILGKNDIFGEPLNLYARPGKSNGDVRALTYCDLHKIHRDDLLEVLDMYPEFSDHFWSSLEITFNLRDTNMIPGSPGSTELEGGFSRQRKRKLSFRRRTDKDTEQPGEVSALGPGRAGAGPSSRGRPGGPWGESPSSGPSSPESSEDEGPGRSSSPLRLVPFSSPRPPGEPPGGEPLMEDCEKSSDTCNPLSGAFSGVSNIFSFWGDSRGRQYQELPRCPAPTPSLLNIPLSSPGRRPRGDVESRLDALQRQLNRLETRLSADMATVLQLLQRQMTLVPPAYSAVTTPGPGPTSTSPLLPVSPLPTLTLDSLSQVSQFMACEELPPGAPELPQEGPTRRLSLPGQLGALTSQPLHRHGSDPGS
Outline: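 Thallium-flux (FluxOR) read-out on FDSS: fluorescence read 10 s before and 2 min after stimulation buffer. hERG-BacMam-transduced U2OS cells, compound exposure about 10 min. AC50 by standard Hill equation.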

[13] = qHTS assay for small molecule disruptors of the mitochondrial membrane potential - 1 hr assay (AID 651754; calls by dose curve; also: % is scaled to controls: 0 for no effect and ±100 for the full control effect; nearly all actives have a fitted effect of over 35% in size); conditions: series mostly up to 92.2 µM
Outline: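 Mitochondrial potential in living HepG2 cells after 1 hr compound treatment at 37C was read with Mito-MPS dye added for a further 30 min. Red aggregate and green monomer fluorescence were measured; loss of potential leaves dye as cytoplasmic monomers.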

[14] = target: Peroxisome proliferator-activated receptor alpha (Homo sapiens) (UniProt Q07869); assay: qHTS assay for small molecule agonists of the peroxisome proliferator-activated receptor alpha (PPARalpha) signaling pathway (AID 651778); conditions: PathHunter PPARalpha complementation, chemiluminescence, 6 h; stronger effect = higher value; also: % of control where 0% means no effect
Chain of Peroxisome proliferator-activated receptor alpha (Homo sapiens) (Q07869 whole entry, looked up): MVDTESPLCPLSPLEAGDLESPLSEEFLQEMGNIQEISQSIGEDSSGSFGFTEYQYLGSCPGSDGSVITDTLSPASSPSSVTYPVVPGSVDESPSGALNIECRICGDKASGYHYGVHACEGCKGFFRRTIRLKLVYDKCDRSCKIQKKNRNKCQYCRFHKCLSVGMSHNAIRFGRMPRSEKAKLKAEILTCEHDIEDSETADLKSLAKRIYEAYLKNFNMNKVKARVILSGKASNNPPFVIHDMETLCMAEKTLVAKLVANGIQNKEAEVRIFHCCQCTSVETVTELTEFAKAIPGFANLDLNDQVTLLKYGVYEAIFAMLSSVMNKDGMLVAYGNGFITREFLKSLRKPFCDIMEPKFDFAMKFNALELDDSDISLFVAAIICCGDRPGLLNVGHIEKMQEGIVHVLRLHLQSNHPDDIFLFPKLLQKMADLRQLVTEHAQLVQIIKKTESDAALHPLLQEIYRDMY
Outline: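 Chemiluminescence from complemented enzyme reported PPARalpha activation in cells after 6 hr of compound treatment at 37 C. The detection reagent was incubated for 60 min at room temperature, and compounds were scored as agonists.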

[15] = qHTS assay for small molecule agonists of the antioxidant response element (ARE) signaling pathway measured by Nrf2-dependant transcriptional activity (AID 720636; active = well fitted curve in the direction sought with a large enough effect in the repeat runs; an effect the other way counts as inactive or inconclusive;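 also: HepG2 cells with an ARE-driven luciferase reporter; % of control where 0% means no effect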); conditions: ARE-luc HepG2, Nrf2 luciferase reporter, 16 h; series mostly up to 92.4 µM
Outline: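 Reporter gene assay, HepG2 ARE-luc: 16 hr compound, 37 C, 5% CO2; read-out luciferase luminescence.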

[16] = qHTS assay for small molecule agonists of the antioxidant response element (ARE) signaling pathway measured by Nrf2-dependant transcriptional activity - cell viability counter screen (AID 720653; active = well fitted curve in the direction sought with a large enough effect in the repeat runs; an effect the other way counts as inactive or inconclusive; also: % is scaled to controls: 0 for no effect and ±100 for the full control effect); conditions: ARE-bla HepG2 viability, CellTiter-Glo ATP luminescence, 16 h; stronger effect = lower value
Outline: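 Cytotoxicity counter screen: intracellular ATP quantified by CellTiter-Glo luminescence in the same ARE-bla HepG2 plates, after 16 h compound exposure and a 2 h beta-lactamase substrate step.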

[17] = qHTS assay for cell viability of HEK293 cells (AID 743288); conditions: ATP luminescence (CellTiter-Glo), 18 h; max response: stronger effect = lower value; also: % is scaled to controls: 0 for no effect and ±100 for the full control effect; nearly all actives have a fitted effect of over 50% in size
Outline: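 ATP luminescence (CellTiter-Glo) reports metabolically competent cell number after parental HEK293 cells, 2,000/well, were treated with DMSO-dissolved compounds for 18 h at 37 C; reagent incubation 30 min, room temperature.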

[18] = qHTS assay for cell viability of the p53RE-bla HCT-116 cell line (AID 743292); conditions: p53RE-bla HCT-116 viability, ATP luminescence, 16 h; series mostly up to 95 µM; also: % is scaled to controls: 0 for no effect and ±100 for the full control effect; nearly all actives have a fitted effect of over 55% in size
Outline: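 Readout: CellTiter-Glo luminescence after 30 min RT. Treatment: compounds in DMSO, 16 h, 37 C. Cells: CellSensor p53RE-bla HCT-116, 4,000/well, preincubated 5 h.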

[19] = primary cells of rat origin unless noted

ClCBr
inactive: Potency [1] > 92 µM | Potency [2] > 92 µM | Potency [3] > 92 µM | Potency [4] > 92 µM | activity change, negative = cytotoxicity [5] -7.64% | Potency [6] | Potency [7] | activity change, negative = cytotoxicity [8, 19] -6.27% | outcome [9] | outcome [10] | outcome [11] | Potency [12] | Potency [13] | max response [14] -7.14% | outcome [15] | max response [16] -6.45% | max response [17] 4.95% | Potency [18]

Brc1ccccc1
inactive: Potency [1] > 92 µM | Potency [2] > 92 µM | Potency [3] > 92 µM | Potency [4] > 92 µM | activity change, negative = cytotoxicity [5] -4.7% | Potency [6] | Potency [7] | activity change, negative = cytotoxicity [8, 19] -2.95% | outcome [9] | outcome [10] | outcome [11] | Potency [12] | Potency [13] | max response [14] -0.353% and -0.0548% | outcome [15] | max response [16] -10.2% and 1.06% | max response [17] 3.06% and -4.67% | Potency [18]

Cc1cccc([N+](=O)[O-])c1
inactive: Potency [1] > 92 µM | Potency [2] > 92 µM | Potency [3] > 92 µM | Potency [4] > 92 µM | activity change, negative = cytotoxicity [5] -15.4% | Potency [6] | Potency [7] | activity change, negative = cytotoxicity [8, 19] -7.28% | outcome [9] | outcome [10] | outcome [11] | Potency [12] | Potency [13] | max response [14] -3.99% and -0.65% | outcome [15] | max response [16] -0.821% and -5.67% | max response [17] -6% and -15.6% | Potency [18]

Nc1ccccc1Cl
inactive: Potency [1] > 92 µM | Potency [2] > 92 µM | Potency [3] > 92 µM | Potency [4] > 92 µM | activity change, negative = cytotoxicity [5] 0.502% | Potency [6] | Potency [7] | activity change, negative = cytotoxicity [8, 19] 6.03% | outcome [9] | outcome [10] | outcome [11] | Potency [12] | Potency [13] | max response [14] -2.66% | outcome [15] | max response [16] 8.24% | max response [17] -8.45% | Potency [18]

c1nc[nH]n1
inactive: Potency [1] > 92 µM | Potency [2] > 92 µM | Potency [3] > 92 µM | Potency [4] > 92 µM | activity change, negative = cytotoxicity [5] -1.04% | Potency [6] | Potency [7] | activity change, negative = cytotoxicity [8, 19] -1.05% | outcome [9] | outcome [10] | outcome [11] | Potency [12] | Potency [13] | max response [14] 7.97% | outcome [15] | max response [16] 12.8% | max response [17] -0.284% | Potency [18]

CCSC(=O)Cl
inactive: Potency [1] > 92 µM | Potency [2] > 92 µM | Potency [3] > 92 µM | Potency [4] > 92 µM | activity change, negative = cytotoxicity [5] 2.21% | Potency [6] | Potency [7] | activity change, negative = cytotoxicity [8, 19] -4.42% | outcome [9] | outcome [10] | outcome [11] | Potency [12] | Potency [13] | max response [14] 0.356% | outcome [15] | max response [16] 0.254% | max response [17] -2.01% | Potency [18]

C=CC1CC=CCC1 (configuration not stated)
inactive: Potency [1] > 92 µM | Potency [2] > 92 µM | Potency [3] > 92 µM | Potency [4] > 92 µM | activity change, negative = cytotoxicity [5] 0.971% | Potency [6] | Potency [7] | activity change, negative = cytotoxicity [8, 19] 3.71% | outcome [9] | outcome [10] | outcome [11] | Potency [12] | Potency [13] | max response [14] -0.264% and -1.89% | outcome [15] | max response [16] 1.14% and 1.26% | max response [17] -5.12% and -6.19% | Potency [18]

CC(C)(C)OOC(C)(C)C
inactive: Potency [1] > 92 µM | Potency [2] > 92 µM | Potency [3] > 92 µM | Potency [4] > 92 µM | activity change, negative = cytotoxicity [5] -8.54% | Potency [6] | Potency [7] | activity change, negative = cytotoxicity [8, 19] -8.32% | outcome [9] | outcome [10] | outcome [11] | Potency [12] | Potency [13] | max response [14] 0.694% | outcome [15] | max response [16] -1.66% | max response [17] 1.9% | Potency [18]

Cc1ccc2ccccc2c1
inactive: Potency [1] > 92 µM | Potency [2] > 92 µM | Potency [3] > 92 µM | Potency [4] > 92 µM | activity change, negative = cytotoxicity [5] -3.22% | Potency [6] | Potency [7] | activity change, negative = cytotoxicity [8, 19] -15.4% | outcome [9] | outcome [10] | outcome [11] | Potency [12] | Potency [13] | max response [14] -0.593% | outcome [15] | max response [16] -3.38% | max response [17] 2.28% | Potency [18]

CC(C)(C)OO
inactive: Potency [1] > 92 µM | Potency [2] > 92 µM | Potency [3] > 92 µM | Potency [4] > 92 µM | activity change, negative = cytotoxicity [5] 1.33% and -10.7% | Potency [6] | Potency [7] | activity change, negative = cytotoxicity [8, 19] -2.92% and -10.1% | outcome [9] | outcome [10] | outcome [11] | Potency [12] | Potency [13] | max response [14] -2.75% and -4.99% | outcome [15] | max response [16] 15% and -27.6% | max response [17] -29% and 2.51% | Potency [18]

O=C=NC1CCCCC1
inactive: Potency [1] > 92 µM | Potency [2] > 92 µM | Potency [3] > 92 µM | Potency [4] > 92 µM | activity change, negative = cytotoxicity [5] -6.26% and 7.73% | Potency [6] | Potency [7] | activity change, negative = cytotoxicity [8, 19] -5.86% and -0.993% | outcome [9] | outcome [10] | outcome [11] | Potency [12] | Potency [13] | max response [14] 0.341% and -3.39% | outcome [15] | max response [16] 3.13% and -2.08% | max response [17] -2.8% and 0.863% | Potency [18]

Cc1ccccc1N
inactive: Potency [1] > 92 µM | Potency [2] > 92 µM | Potency [3] > 92 µM | Potency [4] > 92 µM | activity change, negative = cytotoxicity [5] -19.6% and 1.37% | Potency [6] | Potency [7] | activity change, negative = cytotoxicity [8] -0.93% | activity change, negative = cytotoxicity ([8]; primary cells of rat origin) -4.73% | outcome [9] | outcome [10] | outcome [11] | Potency [12] | Potency [13] | max response [14] -4.65% and -3.69% | outcome [15] | max response [16] -8.44% and 1.06% | max response [17] -10.9% and 0.49% | Potency [18]
